Measured values from PubChem BioAssay (NCI).
This is part of a sample that, as a whole, favours compounds with a hit. Of some 83,000 tested, about 20% had one in any assay.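 Negative percent growth values reflect cell death: -40 means 40% of the cells present at the start died, and -100 means all died.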 Unmarked numbers belong to inactive results. Calls of active or inactive are those of the source. The calls were made as follows: active = growth percent below 10; inactive = the rest.

System: HL-60(TB) leukemia
Assay: NCI-60 one-dose screen, 48 h (100 = growth as untreated, 0 = no growth, -100 = all killed)
Conditions: 10 µM unless noted

Q: Which growth does the source give for `COC(=O)C1=Nc2ccc(F)cc2/C1=C\c1sc(Nc2ccc(O)cc2)nc1O` here?
A: The growth was 54.8%.

Q: Which growth does the source give for `O=S(O)c1cc(Cl)cc(Cl)c1OCc1ccccc1` here?
A: The growth was 109%.

Q: With `Cn1ccc(=O)c(S(N)(=O)=O)c1` as the compound, how does the growth read?
A: The growth was 96.4%.

Q: How did the growth turn out when `COc1ccc(C(=O)/C=C/c2ccc(Cl)cc2)cc1S(=O)(=O)Nc1c(N)nc(SC)[nH]c1=O` was run?
A: The growth was 36.8%.

Q: `COc1ccc2c(c1)C(=O)/C(=C/c1ncc([N+](=O)[O-])n1C)O2` was tested. Which growth did it give?
A: Its growth is -7.47% (active).

Q: For `CN1CCN(c2ccc(-c3cnc4c(-c5csc6ccccc56)cnn4c3)cc2)CC1`, which growth is on record?
A: Its growth is 9.53% (active).

Q: `c1ccc(COCC[P+](c2ccccc2)(c2ccccc2)c2ccccc2)cc1` was tested. Which growth did it give?
A: Its growth is -52.2% (active).

Q: `CCOC(=O)c1c(C)oc2ncnc(Nc3ccc(NC(=O)Nc4cccc(Cl)c4)cc3)c12` was tested. Which growth did it give?
A: Its growth is 88.4%.

Q: Which growth does the source give for `COc1ccccc1/C=C/C(=O)CCC(=O)O` here?
A: The growth was 88.3%.

Q: Which growth does the source give for `COC(=O)c1c2c(c(C)[n+]([O-])c1C)C(=O)C=C(NCc1cccc(OC)c1)C2=O` here?
A: The growth was -37.3% (active).

Q: With `CN(C)c1ccc(/C=C/c2cc[n+](C)c(/C=C/c3ccc(N(C)C)cc3)c2)cc1` as the compound, how does the growth read?
A: Its growth is -56.3% (active).

Q: With `COc1cc(-c2nn(-c3ccc(NC(=O)NCCNS(=O)(=O)c4ccc(F)cc4)cc3)cc2-c2ccncc2)ccc1Cl` as the compound, how does the growth read?
A: The growth was -9.47% (active).

Q: With `CC1(C)Nc2cccc3c(N=Nc4ccc(N=Nc5ccccc5)c5ccccc45)ccc(c23)N1` as the compound, how does the growth read?
A: Its growth is 86.1%.

Q: With `O=[N+]([O-])c1cccc(-c2nc(-c3ccc(Cl)cc3Cl)cn2-c2ccccc2)c1` as the compound, how does the growth read?
A: The growth was 35.3%.

Q: With `O=S(=O)(O)c1cccc2cccnc12` as the compound, how does the growth read?
A: The growth was 94%.

Q: For `CC1CCN(CCCCCOc2ccc3oc4cc(Cl)ccc4c(=O)c3c2)CC1`, which growth is on record?
A: The growth was 43.4%.

Q: With `COc1cc(-c2nc(SC(C)C)nc(Nc3ccccc3C)c2C#N)cc(OC)c1OC` as the compound, how does the growth read?
A: Its growth is 103%.

Q: Which growth does the source give for `c1ccc(Sc2ccccc2)cc1` here?
A: The growth was 85.8%.

Q: `Brc1ccc(Br)nn1` was tested. Which growth did it give?
A: The growth was -32.7% (active).

Q: Which growth does the source give for `N#Cc1ncc(Br)c(NC2CCCCCC2)n1` here?
A: Its growth is 111%.

Q: `Nc1ncn(C2OC(CO)C(O)C2O)c(=O)n1` (stereo unspecified) was tested. Which growth did it give?
A: The growth was -44.6% (active).

Q: With `COc1cccc2c1O/C(=C\c1ncc([N+](=O)[O-])n1C)C2=O` as the compound, how does the growth read?
A: Its growth is -14.8% (active).

Q: For `[2H]C([2H])([2H])Oc1cc(F)ccc1/C=C/C(=O)/C=C(/C=C/c1ccc(F)cc1OC([2H])([2H])[2H])OB(F)F`, which growth is on record?
A: Its growth is 11.6%.

Q: With `CNC(=O)c1cccnc1` as the compound, how does the growth read?
A: The growth was 99.5%.

Q: How did the growth turn out when `O=C(Nc1ccc2ncnc(Nc3ccc(F)c(Cl)c3)c2c1)c1cccs1` was run?
A: The growth was 89.7%.

Q: How did the growth turn out when `COc1ccc(C(=O)/C=C/c2ccccn2)c(O)c1` was run?
A: Its growth is 23.4%.

Q: For `Cc1cc(C)n(-c2nc(-c3cccs3)c(C#N)c(=O)[nH]2)n1`, which growth is on record?
A: The growth was 94.4%.

Q: Which growth does the source give for `O=[N+]([O-])c1cccc(N=Cc2ccccc2)c1` here?
A: The growth was 106%.

Q: For `CC(C)(C)OC(=O)N[C@@H](Cc1ccccc1)C(=O)N(Cc1ccccc1)C1(C(=O)NCc2ccccc2)CCN(Cc2ccccc2)CC1`, which growth is on record?
A: The growth was 7.23% (active).

Q: How did the growth turn out when `CSc1nn2c(-c3cc4cc(Br)ccc4oc3=O)ccnc2c1C#N` was run?
A: The growth was 102%.

Q: `CCOC(=O)C(Cc1ccc(OC)cc1)C(=O)OCC` was tested. Which growth did it give?
A: Its growth is 3.77% (active).

Q: Which growth does the source give for `Cn1cc(C=O)c2ccccc21` here?
A: Its growth is 92.8%.

Q: With `CCc1nc(N)nc(N)c1C#CC(C)c1ccc(-c2ccncc2)cc1Cl` (stereo unspecified) as the compound, how does the growth read?
A: Its growth is -19.9% (active).

Q: With `COC(=O)CCc1n(Cc2ccc3ccccc3c2)c2ccccc2[n+]1Cc1ccc2ccccc2c1` as the compound, how does the growth read?
A: The growth was -49.1% (active).

Q: For `O=C(Nc1ccc(Br)cc1)C1=NCCCCN1`, which growth is on record?
A: The growth was 98%.

Q: With `O=C(Nc1cccc2c1C(=O)c1cccc(Nc3cccc4c3C(=O)c3cccc(NC(=O)c5ccccc5)c3C4=O)c1C2=O)c1ccccc1` as the compound, how does the growth read?
A: The growth was 118%.

Q: Which growth does the source give for `COc1cc2c(cc1OC(C)=O)C(=O)CCCC2` here?
A: The growth was 143%.

Q: `Cc1cc(N2CCN(CCNc3ccnc4cc(Cl)ccc34)CC2)nc(N2CCOCC2)n1` was tested. Which growth did it give?
A: Its growth is 44.8%.

Q: `COC(=O)[C@H](Cc1cn(C)cn1)NC(=O)[C@H](C)NC(=O)Nc1cc(C(F)(F)F)cc(C(F)(F)F)c1` was tested. Which growth did it give?
A: Its growth is -70.4% [100 µM] (active).

Q: How did the growth turn out when `CC1(C)[C@@H](NOCCCN)CC[C@]2(C)[C@H]3C(=O)C=C4[C@@H]5C[C@](C)(C(=O)O)CC[C@]5(C)CC[C@@]4(C)[C@]3(C)CC[C@@H]12` was run?
A: Its growth is -31.3% [100 µM] (active).

Q: Which growth does the source give for `O=Cc1c(OCc2cnnn2CC(=O)Nc2ccc(Cl)cc2)ccc2ccccc12` here?
A: The growth was 98.5%.
